Assay results taken from PubChem BioAssay (NCI).
The panel holds about 79,000 compounds, 15% with a hit somewhere; the sample as a whole holds those more often. Active and inactive are the calls of the source. No stated cut-off is given here; in the data, active means growth inhibition above about 70%; inactive means the rest.

Test: NCI Yeast Anticancer Drug Screen. Data for the rad50EPP+ strain (AID 151);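 further: 0% = growth of vehicle-treated control cultures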
Settings: S. cerevisiae rad50 mutant strain, stronger effect = higher value
Experimental: Growth inhibition of yeast strains with defined genetic alterations is measured as a screen for potential anti-cancer activity. Selected strains with alterations in DNA damage repair or cell cycle control were exposed to compounds and growth inhibition was measured relative to vehicle treated controls. The strain used in this assay is rad50EPP+

Measured: growth inhibition

O=C(COc1ccc(Cl)cc1Cl)NO
inactive: at 1.2 µM -5% | at 3.7 µM 0% | at 11.0 µM 12% | at 33.0 µM 35%
active: at 100.0 µM 79%

Cc1ccc2c(c1N)C(=O)c1ccccc1C2=O
active: at 33.0 µM 78% | at 100.0 µM 76%
inactive: at 1.2 µM 22% | at 3.7 µM 45% | at 11.0 µM 69%

COC(=O)C1C2c3ccccc3C(c3ccccc32)C1C(=O)OC (stereo not given)
inactive: at 1.2 µM 4% | at 3.7 µM 5% | at 11.0 µM 4% | at 33.0 µM 7% | at 100.0 µM 10%

O=c1oc2ccccc2c(O)c1C(c1ccc2c(c1)Cc1ccccc1-2)c1c(O)c2ccccc2oc1=O
inactive: at 1.2 µM -16% | at 3.7 µM 43% | at 11.0 µM 46% | at 33.0 µM 50% | at 100.0 µM 51%

CC[C@@]1(O)C(=O)OCc2c1cc1n(c2=O)Cc2cc3c(NC(=O)CN)cccc3nc2-1
inactive: at 1.2 µM -4% | at 3.7 µM 2% | at 11.0 µM 6% | at 33.0 µM 19% | at 100.0 µM 49%

O=C(c1ccccc1)C1C(c2ccccc2[N+](=O)[O-])N1C1CCCCC1 (stereo not given)
inactive: at 1.2 µM 5% | at 3.7 µM 19% | at 11.0 µM 48%
active: at 33.0 µM 80% | at 100.0 µM 82%

O=c1oc2ccccc2c(O)c1C(c1ccc2ccccc2c1)c1c(O)c2ccccc2oc1=O
inactive: at 1.2 µM 6% | at 3.7 µM 41% | at 11.0 µM 51% | at 33.0 µM 50% | at 100.0 µM 46%

O=Cc1ccc(C(F)(F)F)cc1.[C-]#[O+].[C-]#[O+].[C-]#[O+].[Cr]
inactive: at 1.2 µM 12% | at 3.7 µM 20% | at 11.0 µM 37% | at 33.0 µM 46% | at 100.0 µM 33%
